Results published in ChEMBL document CHEMBL3988442, “University of Dundee, Small-Polar-MMV Screening Library” (2021).

Tests used:
Type in all cases: functional
Design in all cases: scale not given: direction of the effect not stated beside the values
Conditions in all cases: 30 µM
[1] = target: T1, Aspartate--tRNA(Asp/Asn) ligase (Mycobacterium tuberculosis (strain ATCC 25618 / H37Rv)) (UniProt P9WFW3); assay: Assay for Asp RNA synthetase-1 from Mycobacterium tuberculosis; further: in the data most compounds retested in dose-response had high values
T1 sequence (whole entry): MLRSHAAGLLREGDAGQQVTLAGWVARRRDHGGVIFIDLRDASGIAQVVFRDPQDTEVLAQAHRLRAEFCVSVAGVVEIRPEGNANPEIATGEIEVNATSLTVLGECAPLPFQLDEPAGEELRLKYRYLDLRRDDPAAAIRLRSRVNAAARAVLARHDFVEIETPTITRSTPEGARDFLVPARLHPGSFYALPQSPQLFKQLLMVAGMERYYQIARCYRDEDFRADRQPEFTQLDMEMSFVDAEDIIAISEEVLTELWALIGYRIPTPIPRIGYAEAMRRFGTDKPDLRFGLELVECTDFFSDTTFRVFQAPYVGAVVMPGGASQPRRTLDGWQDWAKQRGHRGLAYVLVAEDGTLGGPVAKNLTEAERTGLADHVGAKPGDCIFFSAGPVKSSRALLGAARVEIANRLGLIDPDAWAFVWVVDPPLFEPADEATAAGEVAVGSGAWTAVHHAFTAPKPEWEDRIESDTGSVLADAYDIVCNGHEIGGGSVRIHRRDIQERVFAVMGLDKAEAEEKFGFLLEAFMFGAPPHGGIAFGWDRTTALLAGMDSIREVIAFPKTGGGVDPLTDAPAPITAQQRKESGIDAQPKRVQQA

[2] = target: Shiga toxin 2 (Escherichia coli O157:H7) (UniProt P09385+P09386); assay: E. coli 0.157:H7 Shiga Toxin SOP - stx2 screening assay
[3] = target: AMP-activated protein kinase, AMPK (Homo sapiens) (UniProt P54646+O43741+P54619+Q9UGJ0+Q9Y478+Q13131+Q9UGI9); assay: AMP-dependent Kinase enzyme assay. An in vitro enzyme assay that detects ADP turnover that is directly proportional to AMPK activity. This uses naive AMPK that is activated during the assay with MK-8722

| Compound | Percent Effect [1] | Percent Effect [2] | Percent Effect [3] |
| --- | --- | --- | --- |
| N#Cc1c(C2CC2)cc(-c2ccc(O)cc2)nc1N | -1.42% | 15.9% | – |
| CCN1CCN(C(=O)COc2ccc(CN(C)S(C)(=O)=O)cc2)CC1 | – | – | -0.955% |
| O=C(NCC(O)c1cccc(F)c1)c1cccnc1O (stereo not given) | -2.85% | -19% | – |
| Cc1ccc(-c2ncc(C(=O)NCCNc3ncccn3)s2)c(C)c1 | 7.92% | -13.5% | – |
| COc1cccc(OCC2CCCN(C(=O)c3cnc(C)nc3O)C2)c1 (stereo not given) | -0.346% | 2.77% | – |
| COc1cccc(CN(C)S(=O)(=O)N2CCOCC2)c1 | -0.479% | 9.56% | – |
| CCn1cc(CN2CCC(c3nnc(CN(C)C)n3CC)CC2)cn1 | -2.35% | -57.2% | – |
| Cc1[nH]ncc1C(=O)N1CCCC(n2cncn2)C1 (stereo not given) | 1.7% | 22.7% | – |
| O=C(NCc1ccccc1)N1CCC2(CC(=O)N(c3ccsc3)C2)C1 (stereo not given) | -2.24% | -10.6% | – |
| CC(=O)Nc1cccc(-c2ccccc2CCN)c1 | – | – | 4.86% |
| CC(C)c1nc2c(n1C)CCN(Cc1nc(-c3ccsc3)no1)C2 | -3.99% | -3.44% | – |
| COc1ccc(NC(=O)CCN2CC=C(c3cnn(C)c3)CC2)c(C)c1 | – | – | 6.63% |
| COc1ccc2ncn(Cc3ncc[nH]3)c(=O)c2c1 | – | – | -1.95% |
| COC(=O)C1CCN(C(=O)CN2CCN(c3cccc(C)c3)CC2)CC1 | -0.137% | -48.5% | – |
| O=C(Nc1cnn(CCN2CCOCC2)c1)c1ccccn1 | -1.48% | 19.4% | – |
| O=C(c1cc2ccccc2[nH]c1=O)N1CCC2(CCCNC2)C1 (stereo not given) | – | – | 16.8% |
| COc1c(CNC2CCN(c3ncccn3)CC2)c(C(C)C)nn1C | -2.81% | 30.1% | – |
| Cc1ncc2c(n1)CN(CC(=O)Nc1ccncc1)CC2 | -0.281% | 5.69% | – |
| CSc1ccccc1C(=O)C1CCCN(Cc2cc(C(C)C)[nH]n2)C1 (stereo not given) | – | – | 6.61% |
| Cc1nn(C)c(N(C)C)c1CNCc1cccnc1 | -1.51% | -13% | – |
| CS(=O)(=O)c1ccc(OCCNCc2cccc(F)c2)cc1 | -5.13% | -38.6% | – |
| CNc1ccc(CC2CCCN(C(=O)c3cnc(C)nc3)C2)nn1 (stereo not given) | 1.57% | -10.7% | – |
| O=C(NCCN1CCCCCC1=O)c1ccn(-c2ccc(F)cc2)n1 | 3.8% | 14.8% | – |
| Cc1noc(C)c1-c1cncc(C2CCCN2Cc2cncnc2)n1 (stereo not given) | -2.78% | 0.369% | – |
| CCc1cccc(NS(=O)(=O)c2cc3c(c(C(=O)O)c2)OCCO3)c1 | -2.26% | -33.5% | – |
| CCOCc1ncn2c1CN(C(=O)Nc1cccc(C)c1)CC2 | 1.59% | -12.7% | – |
| Cc1ccc2oc(C(=O)N3CCCC(c4noc(C)n4)C3)cc2n1 (stereo not given) | -6.59% | -27.4% | – |
| Cc1cc(C2CCCN(CCCNS(C)(=O)=O)C2)n[nH]1 (stereo not given) | -3.97% | 8.81% | – |
